Results on eleven molecules are retold here after PubChem BioAssay (NCATS).

Assay [1] is described as follows: qHTS of pediatric cancer cell lines to identify multiple opportunities for drug repurposing: Primary screen for Saos-2 cells (AID 1347097). Further: nearly all actives have a fitted effect of over 40% in size. An outline of the steps:
(§1)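 Readout: CellTiter-Glo luminescence, 48 h treatment. Controls DMSO (neutral) and bortezomib 2.3 µM final (positive). Potency and efficacy taken from primary-screen concentration-response curves.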
In general terms: In qHTS, concentration-response curves come from the screen itself.

The nature of assay [2]: qHTS of pediatric cancer cell lines to identify multiple opportunities for drug repurposing: Primary screen for SK-N-SH cells (AID 1347098). Further: nearly all actives have a fitted effect of over 65% in size. The gist of the method:
(§2)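 Cells (500-1,000/well) rested 5 h, then received compounds for 48 h; metabolically active cells were measured by CellTiter-Glo luminescence. Final concentrations spanned up to 46 µM (MIPE, 11-point) or 0.59 nM-46 µM (NPC, 8-point) in primary screens, 11-point in follow-ups.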

Assay [3] can be described thus: qHTS of pediatric cancer cell lines to identify multiple opportunities for drug repurposing: Primary screen for NB1643 cells (AID 1347099). Further: nearly all actives have a fitted effect of over 50% in size. The gist of the method: as §1
Assay [4] can be described thus: qHTS of pediatric cancer cell lines to identify multiple opportunities for drug repurposing: Primary screen for LAN-5 cells (AID 1347100). An outline of the steps:
(§3)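 Cells (500-1,000/well) in growth media were settled 5 h at 37 degrees C, then given compounds for 48 h. Viability was read as CellTiter-Glo luminescence. Primary runs used MIPE at 11 points (0.78 nM-46 µM) and NPC at 8 points (0.59 nM-46 µM); follow-ups used 11 points.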

The nature of assay [5]: qHTS of pediatric cancer cell lines to identify multiple opportunities for drug repurposing: Primary screen for BT-12 cells (AID 1347101). Further: nearly all actives have a fitted effect of over 25% in size. An outline of the steps:
as §2

Assay [6] in a line: qHTS of pediatric cancer cell lines to identify multiple opportunities for drug repurposing: Primary screen for Rh18 cells (AID 1347102). Further: nearly all actives have a fitted effect of over 65% in size. An outline of the steps:
as §3

A short description of assay [7]: qHTS of pediatric cancer cell lines to identify multiple opportunities for drug repurposing: Primary screen for RD cells (AID 1347104). Further: nearly all actives have a fitted effect of over 55% in size. An outline of the steps: as §1
Assay [8] can be described thus: qHTS of pediatric cancer cell lines to identify multiple opportunities for drug repurposing: Primary screen for MG 63 (6-TG R) cells (AID 1347105). Further: nearly all actives have a fitted effect of over 50% in size. The gist of the method: as §1
Assay [9] can be described thus: qHTS of pediatric cancer cell lines to identify multiple opportunities for drug repurposing: Primary screen for control Hh wild type fibroblast cells (AID 1347106). Further: nearly all actives have a fitted effect of over 55% in size. The gist of the method:
as §3

Assay [10] is described as follows: qHTS of pediatric cancer cell lines to identify multiple opportunities for drug repurposing: Primary screen for Rh30 cells (AID 1347107). Further: nearly all actives have a fitted effect of over 75% in size. The gist of the method:
as §3

Assay [11] in a line: qHTS of pediatric cancer cell lines to identify multiple opportunities for drug repurposing: Primary screen for Rh41 cells (AID 1347108). Further: nearly all actives have a fitted effect of over 70% in size. The gist of the method: as §1
The nature of assay [12]: qHTS of pediatric cancer cell lines to identify multiple opportunities for drug repurposing: Primary screen for OHS-50 cells (AID 1347103). Further: nearly all actives have a fitted effect of over 40% in size. An outline of the steps:
as §2

Assay [13] can be described thus: qHTS of pediatric cancer cell lines to identify multiple opportunities for drug repurposing: Confirmatory screen for NB1643 cells (AID 1347109). Further: nearly all actives have a fitted effect of over 45% in size. The gist of the method:
as §3

Assay [14] is described as follows: qHTS of pediatric cancer cell lines to identify multiple opportunities for drug repurposing: Confirmatory screen for SK-N-MC cells (AID 1347111).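 Further: cells exposed to compound for 48 h before the readout; nearly all actives have a fitted effect of over 70% in size.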 The gist of the method: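 Metabolically active cells were quantified by ATP-dependent luminescence (CellTiter-Glo, 15 min at room temperature) following 48 h treatment. Cells had been plated at 500-1,000 per well and settled for 5 h beforehand.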

A short description of assay [15]: qHTS of pediatric cancer cell lines to identify multiple opportunities for drug repurposing: Confirmatory screen for BT-12 cells (AID 1347112). Further: nearly all actives have a fitted effect of over 55% in size. The gist of the method:
as §3

The nature of assay [16]: qHTS of pediatric cancer cell lines to identify multiple opportunities for drug repurposing: Confirmatory screen for LAN-5 cells (AID 1347113). Further: nearly all actives have a fitted effect of over 65% in size. An outline of the steps: as §3
Assay [17] in a line: qHTS of pediatric cancer cell lines to identify multiple opportunities for drug repurposing: Confirmatory screen for NB-EBc1 cells (AID 1347115).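 Further: cells exposed to compound for 48 h before the viability read; nearly all actives have a fitted effect of over 45% in size.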 The gist of the method:
as §3

Assay [18] can be described thus: qHTS of pediatric cancer cell lines to identify multiple opportunities for drug repurposing: Confirmatory screen for SJ-GBM2 cells (AID 1347116). Further: nearly all actives have a fitted effect of over 60% in size. The gist of the method:
(§4)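 Viability measured as metabolically active cells via CellTiter-Glo luminescence following 48 hours of compound exposure, 11-point dilutions in confirmatory testing. 500-1,000 cells/well plated 5 hours before dosing; controls were DMSO and 2.3 µM bortezomib.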

Assay [19] is described as follows: qHTS of pediatric cancer cell lines to identify multiple opportunities for drug repurposing: Confirmatory screen for A673 cells (AID 1347110).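 Further: cells exposed to compound for 48 h before the viability read; nearly all actives have a fitted effect of over 65% in size.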 An outline of the steps: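 Cells plated at 500-1,000/well were treated five hours later with multi-point dilutions up to 46 µM final. After two days, CellTiter-Glo was added and luminescence read.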
Assay [20] is described as follows: qHTS of pediatric cancer cell lines to identify multiple opportunities for drug repurposing: Confirmatory screen for DAOY cells (AID 1347114). Further: nearly all actives have a fitted effect of over 65% in size. The gist of the method: as §4

Inconclusive results are not listed. Active and inactive are the calls of the source. The call rests on the fitted dose curve; in most records, active means well fitted curve in the direction sought with a large enough effect; inconclusive means small, poorly fitted or top-dose-only effect, or another doubt; inactive means no such curve, though single readings can be large; an effect the other way counts as inactive or inconclusive.
Potency means the concentration at half of the fitted maximal effect.

For the molecule `O=c1[nH]c(=O)n(C2CCCO2)cc1F` (stereo not given), the Potency result in assay [1], in assay [2], in [3], in assay [4], in [5] and in assay [6] was “inactive” throughout. In addition, the Potency entry in assay [7], in [8], in [9], in [10] and in assay [11] was “inactive” each time.

For `CCC[C@H](NC(=O)C(C#N)=Cc1cccc(Br)n1)c1ccccc1`, the Potency was 33.2 µM (active) in [1]; 24.1 µM (active) in [2]; 7.43 µM (active) in assay [3]; 14.8 µM (active) in assay [4]; 27.3 µM (active) in assay [5]; 14.8 µM (active) in [6]. The Potency in assay [12] was 12.2 µM (active); in [7] it was 13.2 µM (active); in assay [11], 14.8 µM (active). The Potency entry in [9] is “inactive”.

Regarding `c1ccc2c(CCNc3ccc(Nc4ccncc4)cc3)c[nH]c2c1`, the Potency is 14.8 µM (active) in [1]; 19.2 µM (active) in assay [2]; 5.26 µM (active) in assay [3]; 4.18 µM (active) in assay [4]; 21.7 µM (active) in assay [5]; 18.7 µM (active) in [6]. For the same molecule, the Potency is 6.85 µM (active) in [12], 26.4 µM (active) in assay [7] and 18.7 µM (active) in assay [11]. The Potency entry in assay [9] was “inactive”.

On to `COC(=O)Nc1ccc(-c2nc(N3CCOCC3)c3cnn(C4CCN(Cc5cccnc5)CC4)c3n2)cc1`, for which the Potency in assay [1] is 0.833 µM (active); in assay [2], 21.5 µM (active); in assay [4], 14.8 µM (active); in assay [5], 1.09 µM (active); in assay [6], 0.935 µM (active); in assay [12] it was 0.109 µM (active). Moreover, the Potency in [7] is 1.32 µM (active); in assay [8], 0.235 µM (active); in [11], 0.132 µM (active); in assay [14], 1.04 µM (active). The Potency entry in assay [3] and in assay [13] was “inactive” in each case.

As to `CC[C@@H]1C(=O)N(C)c2cnc(Nc3ccc(C(=O)NC4CCN(C)CC4)cc3OC)nc2N1C1CCCC1`, the Potency in assay [1] was 0.0469 µM (active); in [2] it was 2.41 µM (active); in [3], 1.32 µM (active); in assay [4], 0.0332 µM (active); in assay [5] it was 0.172 µM (active); in assay [6] it was 5.9 µM (active). Besides, the Potency in assay [12] was 0.0544 µM (active); in assay [7] it was 0.059 µM (active); in [9], 23.5 µM (active); in assay [13], 3.29 µM (active); in assay [14] it was 0.0465 µM (active); in assay [15], 16.5 µM (active). Moreover, the Potency in assay [16] is 5.22 µM (active); in assay [17], 3.29 µM (active); in assay [18] it was 1.04 µM (active).

For the molecule `O=C(c1ccc(Nc2nccc(-c3cc4ccccc4s3)n2)cc1)N1CCC(N2CCCC2)CC1`, the Potency was 16.6 µM (active) in assay [1]; 19.2 µM (active) in assay [2]; 11.8 µM (active) in [3]; 11.8 µM (active) in [4]; 27.3 µM (active) in [5]; 14.8 µM (active) in assay [6]. Moreover, the Potency is 7.69 µM (active) in assay [12]; 10.5 µM (active) in assay [7]; 18.7 µM (active) in assay [8]; 23.5 µM (active) in assay [10]; 18.7 µM (active) in assay [11].

`CC[C@H]1CN2CCc3cc(OC)c(OC)cc3[C@H]2C[C@@H]1C[C@@H]1NCCc2cc(OC)c(OC)cc21`: the Potency was 0.526 µM (active) in assay [1]; 0.341 µM (active) in assay [2]; 0.418 µM (active) in [3]; 0.833 µM (active) in assay [4]; 0.193 µM (active) in assay [5]; 2.09 µM (active) in [6]. Moreover, the Potency in [12] is 0.485 µM (active); in assay [7] it was 0.469 µM (active); in assay [11], 4.69 µM (active); in assay [13], 1.85 µM (active); in assay [19] it was 0.657 µM (active); in [14], 0.293 µM (active). Further, the Potency is 0.261 µM (active) in [15]; 0.165 µM (active) in [16]; 3.69 µM (active) in assay [20]; 0.657 µM (active) in assay [17]; 0.522 µM (active) in assay [18]. The Potency entry in assay [9] and in assay [10] was “inactive” throughout.

As to `CC[C@@]1(O)C(=O)OCc2c1cc1n(c2=O)Cc2cc3cc(O)ccc3nc2-1`, the Potency in assay [1] is 0.0662 µM (active); in [2], 0.429 µM (active); in assay [3], 0.059 µM (active); in [4], 0.0132 µM (active); in [5], 0.385 µM (active); in assay [6], 0.418 µM (active). Further, the Potency in assay [12] was 0.0343 µM (active); in [7] it was 1.32 µM (active); in assay [8] it was 0.0935 µM (active); in [11], 0.469 µM (active); in assay [13], 0.0737 µM (active); in [19], 0.0465 µM (active). Also, the Potency in assay [14] is 0.0131 µM (active); in assay [15], 0.827 µM (active); in assay [16], 0.0414 µM (active); in assay [20], 0.657 µM (active); in assay [17], 0.0165 µM (active).

On to `CC(C)(C)OC(=O)Nc1ccc(-c2cc(C(=O)NCCCCCCC(=O)NO)no2)cc1`, for which the Potency in assay [1] is 2.35 µM (active); in assay [2], 6.81 µM (active); in [3], 1.18 µM (active); in assay [4], 1.66 µM (active); in assay [5], 17.2 µM (active); in [6] it was 2.35 µM (active). In addition, the Potency was 4.32 µM (active) in [12]; 5.26 µM (active) in assay [7]; 7.43 µM (active) in [10]; 3.72 µM (active) in [11]; 1.17 µM (active) in [13]; 2.33 µM (active) in assay [19]. Besides, the values for the Potency in [14], in assay [15] and in assay [18] were 0.0329 µM (active), 18.5 µM (active) and 4.14 µM (active), respectively. The Potency result in assay [8] is “inactive”.

Consider `C#Cc1cccc(Nc2ncnc3cc(OC)c(OCCCCCCC(=O)NO)cc23)c1`, for which the Potency in [1] was 0.209 µM (active); in assay [2], 0.121 µM (active); in assay [3], 0.0743 µM (active); in assay [4] it was 0.332 µM (active); in assay [5], 2.17 µM (active); in assay [6], 0.469 µM (active). Besides, the Potency was 0.485 µM (active) in assay [12]; 0.187 µM (active) in assay [7]; 0.118 µM (active) in assay [8]; 11.8 µM (active) in assay [10]; 0.372 µM (active) in [11]; 0.955 µM (active) in assay [13]. The Potency is 2.4 µM (active) in [19]; 0.603 µM (active) in assay [14]; 5.37 µM (active) in assay [15]; 0.676 µM (active) in assay [16]; 2.14 µM (active) in assay [20]; 1.7 µM (active) in assay [17]. In addition, the Potency in assay [18] was 1.91 µM (active).

As for `CNc1nccc(-c2cccnc2Oc2cc(C(=O)Nc3cccc(C(F)(F)F)c3)ccc2C)n1`, the Potency in assay [1] is 16.6 µM (active); in assay [2] it was 9.61 µM (active); in [3], 11.8 µM (active); in assay [4], 16.6 µM (active); in [5] it was 19.3 µM (active); in [6], 18.7 µM (active). The results for the Potency in assay [12], in assay [7] and in assay [8] were 15.3 µM (active), 8.33 µM (active) and 4.69 µM (active), respectively. For the same molecule, the Potency entry in [10] is “inactive”.
